Results filed as inconclusive are left out. Calls of active or inactive are those of the source. Unless noted, the call rests on the fitted dose curve; in most records, active means well fitted curve in the direction sought with a large enough effect in the repeat runs; inconclusive means weak or mixed curves; inactive means no such curve, though single readings can be large; an effect the other way counts as inactive or inconclusive.
What was measured:
[1] = qHTS RealTime-Glo MT Cell Viability Assay in HEK293 cells - 0 hour (AID 1224880); further: top concentration of the series differs between compounds; nearly all actives have a fitted effect of over 45% in size
Summary of the method: (§1)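 600 HEK293 cells per well, dispensed already mixed with RealTime-Glo MT reagents. Compound dosing came 5 h later. The same wells were read for luminescence at 0, 8, 16, 24, 32 and 40 h of exposure at 37 C.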

[2] = A CellTox Green Cytotoxicity Assay to monitor cytotoxicity in HEK293 cells - 32 hour (AID 1224881); further: nearly all actives have a fitted effect of over 40% in size
Summary of the method: (§2)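 Dead-cell fluorescence measured kinetically: asymmetric cyanine dye, HEK293, 600 cells/well, 5 h settle, 23 nL cpd/DMSO, 37 C, reads 0–40 h every 8 h.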

[3] = A CellTox Green Cytotoxicity Assay to monitor cytotoxicity in HepG2 cells - 0 hour (AID 1224882); further: nearly all actives have a fitted effect of over 35% in size
Summary of the method: (§3)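 First, HepG2 cells (600/well) mixed with reagent were plated; second, after 5 h at 37 C they received compounds via pintool; third, fluorescence was measured at 0 h through 40 h at 8 h intervals.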

[4] = A CellTox Green Cytotoxicity Assay to monitor cytotoxicity in HepG2 cells - 32 hour (AID 1224883); further: nearly all actives have a fitted effect of over 50% in size
Summary of the method: as §3

[5] = qHTS RealTime-Glo MT Cell Viability Assay in HepG2 cells - 16 hour (AID 1224885); further: nearly all actives have a fitted effect of over 50% in size
Summary of the method: (§4)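 qHTS, HepG2, 600 cells/well, RealTime-Glo (NanoLuc + prosubstrate) added with cells; 5 h preincubation; DMSO compound addition; 37 C; luminescence at 0/8/16/24/32/40 h.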

[6] = qHTS RealTime-Glo MT Cell Viability Assay in HEK293 cells - 24 hour (AID 1224886); further: nearly all actives have a fitted effect of over 50% in size; further: potency means the concentration at half of the fitted maximal effect; on activity change, negative = cytotoxicity: top concentration of the series differs between compounds
Summary of the method: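 Assay medium contained NanoLuc luciferase plus cell-permeant prosubstrate, added with HEK293 cells at 600 cells/well. After 5 h at 37 C/5% CO2 compounds were added; plates stayed at 37 C for 40 h with serial luminescence reads.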

[7] = A CellTox Green Cytotoxicity Assay to monitor cytotoxicity in HEK293 cells - 16 hour (AID 1224888); further: nearly all actives have a fitted effect of over 35% in size
Summary of the method: as §2

[8] = qHTS RealTime-Glo MT Cell Viability Assay in HepG2 cells - 0 hour (AID 1224889); further: nearly all actives have a fitted effect of over 50% in size
Summary of the method: as §4

[9] = A CellTox Green Cytotoxicity Assay to monitor cytotoxicity in HepG2 cells - 8 hour (AID 1224890); further: nearly all actives have a fitted effect of over 45% in size
Summary of the method: as §3

[10] = qHTS assay to identify small molecule antagonists of the estrogen receptor alpha (ER-alpha) signaling pathway using the BG1 cell line in the presence of 0.1 nM 17-beta-estradiol - cell viability counter screen (AID 1259241); further: nearly all actives have a fitted effect of over 40% in size
Summary of the method: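 VM7Luc4E2, 4,000 cells/well, phenol red-free medium + 10% charcoal-stripped FBS; 24 hr plating; cpd + 0.1 nM E2 final, 22 hr 37C/5% CO2; CellTiter-Fluor 30 min, fluorescence.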

[11] = qHTS assay to identify small molecule antagonists of the androgen receptor (AR) signaling pathway using the MDA cell line in the presence of 0.5 nM R1881 - cell viability counter screen (AID 1259242); further: nearly all actives have a fitted effect of over 45% in size
Summary of the method: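 qHTS format. MDA-kb2 (MMTV-luc, AR/GR responsive) + cpd + 0.5 nM R1881 final, 16 hr 37C/0% CO2 → CellTiter-Fluor 30 min → fluorescence intensity.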

[12] = molecular target: Estrogen receptor (Homo sapiens) (UniProt P03372); assay: qHTS assay to identify small molecule antagonists of the estrogen receptor alpha (ER-alpha) signaling pathway using the BG1 cell line in the presence of 0.1 nM 17-beta-estradiol (AID 1259244); further: nearly all actives have a fitted effect of over 50% in size
Estrogen receptor (Homo sapiens), sequence (P03372 whole entry, looked up): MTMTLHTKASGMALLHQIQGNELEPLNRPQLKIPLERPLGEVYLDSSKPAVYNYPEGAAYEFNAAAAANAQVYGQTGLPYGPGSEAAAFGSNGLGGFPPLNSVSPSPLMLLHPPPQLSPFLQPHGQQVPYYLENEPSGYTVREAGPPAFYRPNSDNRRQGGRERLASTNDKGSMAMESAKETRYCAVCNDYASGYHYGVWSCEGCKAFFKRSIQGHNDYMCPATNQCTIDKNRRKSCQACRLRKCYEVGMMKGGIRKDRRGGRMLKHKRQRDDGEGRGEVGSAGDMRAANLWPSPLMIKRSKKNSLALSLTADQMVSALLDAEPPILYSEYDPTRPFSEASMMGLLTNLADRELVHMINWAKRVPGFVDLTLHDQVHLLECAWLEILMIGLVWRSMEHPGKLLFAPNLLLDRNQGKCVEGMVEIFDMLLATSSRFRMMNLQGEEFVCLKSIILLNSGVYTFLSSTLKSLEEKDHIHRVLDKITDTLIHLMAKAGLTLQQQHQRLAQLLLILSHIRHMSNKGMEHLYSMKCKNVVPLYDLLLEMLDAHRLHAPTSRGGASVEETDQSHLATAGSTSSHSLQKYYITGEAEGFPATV
Summary of the method: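 Reporter is a stably transfected luciferase under four estrogen responsive elements in VM7Luc4E2 cells expressing native full-length ER-alpha; inhibition of 0.1 nM (final) 17beta-estradiol-driven signal over 22 h is read by luminescence.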

[13] = qHTS assay to identify small molecule HDAC inhibitors (AID 1259364);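 further: wild-type HCT-116 cells with endogenous class I/II HDAC activity; top concentration of the series differs between compounds; nearly all actives have a fitted effect of over 45% in size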
Summary of the method: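 Quantitative high-throughput format: overnight-seeded HCT-116 cells got compounds for 2 hr at 37C; HDAC-Glo I/II reagent added, 30 min RT, luminescence measured.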

[14] = qHTS assay to identify small molecule HDAC inhibitors - cell viability counter screen (AID 1259365)
Summary of the method: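 Luminescence from CellTiter-Glo, developed 30min at room temperature, reports viability of wild-type HCT-116 cells treated 2hr with compounds at 37 C and 5% CO2 after overnight plating.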

[15] = qHTS assay to identify small molecule agonists of the sonic hedgehog signaling (Shh) pathway - cell viability counter screen (AID 1259366); further: nearly all actives have a fitted effect of over 50% in size
Summary of the method: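 Cytotoxicity counter screen run in the same wells as the Shh reporter assay. NIH/3T3 cells carrying a Gli1 response element–driven luciferase were treated with DMSO-dissolved compounds for 24hr, and live-cell protease activity was measured with CellTiter-Fluor.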

[16] = qHTS assay to identify small molecule antagonists of the sonic hedgehog signaling (Shh) pathway - cell viability counter screen (AID 1259367); further: nearly all actives have a fitted effect of over 55% in size
Summary of the method: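 Tox21 library chemicals were tested on a Gli1-Luc NIH/3T3 clone (2,000 cells/well) stimulated by conditioned medium; viability was quantified as fluorescence from CellTiter-Fluor reagent added at 23 hr.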

[17] = qHTS RealTime-Glo MT Cell Viability Assay in HEK293 cells - 8 hour (AID 1224887); further: nearly all actives have a fitted effect of over 50% in size; further: potency means the concentration at half of the fitted maximal effect; on activity change, negative = cytotoxicity: top concentration of the series differs between compounds
Summary of the method: as §1

[18] = A CellTox Green Cytotoxicity Assay to monitor cytotoxicity in HEK293 cells - 8 hour (AID 1224884); further: nearly all actives have a fitted effect of over 35% in size
Summary of the method: as §2

[19] = molecular target: Androgen receptor (Homo sapiens) (UniProt P10275); assay: qHTS assay to identify small molecule antagonists of the androgen receptor (AR) signaling pathway using the MDA cell line in the presence of 0.5 nM R1881 (AID 1259243); further: nearly all actives have a fitted effect of over 50% in size
Androgen receptor (Homo sapiens), sequence (P10275 whole entry, looked up): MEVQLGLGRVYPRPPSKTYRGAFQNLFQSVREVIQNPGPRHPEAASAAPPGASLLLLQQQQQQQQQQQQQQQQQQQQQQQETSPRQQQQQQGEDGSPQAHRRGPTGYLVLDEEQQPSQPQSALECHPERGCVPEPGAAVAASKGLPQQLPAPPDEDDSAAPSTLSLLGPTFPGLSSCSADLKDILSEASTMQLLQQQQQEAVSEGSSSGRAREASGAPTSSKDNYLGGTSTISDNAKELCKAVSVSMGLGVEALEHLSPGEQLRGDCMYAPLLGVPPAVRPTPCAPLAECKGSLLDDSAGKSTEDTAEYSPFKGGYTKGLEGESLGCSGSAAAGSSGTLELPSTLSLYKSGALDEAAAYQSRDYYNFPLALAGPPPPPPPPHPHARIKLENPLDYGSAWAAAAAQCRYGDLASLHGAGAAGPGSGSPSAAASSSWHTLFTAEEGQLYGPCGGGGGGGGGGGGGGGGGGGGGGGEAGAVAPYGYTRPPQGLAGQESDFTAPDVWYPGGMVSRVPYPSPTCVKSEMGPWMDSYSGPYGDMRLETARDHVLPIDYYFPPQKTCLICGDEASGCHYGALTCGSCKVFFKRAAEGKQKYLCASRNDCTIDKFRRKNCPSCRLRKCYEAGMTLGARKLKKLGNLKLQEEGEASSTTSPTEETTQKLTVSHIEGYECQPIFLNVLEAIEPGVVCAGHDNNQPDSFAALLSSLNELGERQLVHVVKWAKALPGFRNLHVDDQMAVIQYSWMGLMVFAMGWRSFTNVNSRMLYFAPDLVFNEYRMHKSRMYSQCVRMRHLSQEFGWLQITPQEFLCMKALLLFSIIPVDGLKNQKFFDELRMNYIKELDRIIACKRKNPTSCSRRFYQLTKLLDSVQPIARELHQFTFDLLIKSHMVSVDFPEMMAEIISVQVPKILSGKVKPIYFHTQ
Summary of the method: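 Antagonist mode quantitative HTS in MDA-kb2 MMTV-luciferase cells, agonist R1881 at 0.5 nM final, 16 hr exposure at 37C and 0% CO2, luminescent detection.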

[20] = qHTS assay to identify small molecule phospholipidosis (PLD) inducers (AID 1259344; active means well fitted curve in the direction sought with a large enough effect; an effect the other way counts as inactive or inconclusive)
Summary of the method: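 Image-based: LipidTOX Red pit count/intensity per well and per cell; HepG2, 24 h compound at 37 C, PFA fixation, Hoechst counterstain.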
On the % scale 0 is the no-effect control and ±100 the full control effect.

Nc1cccc(O)c1
inactive: Potency [1] | Potency [2] | outcome [3] | Potency [4] | outcome [5] | Potency [6] | outcome [7] | Potency [8] | outcome [9] | Potency [10] | outcome [11] | Potency [12] | Potency [13] | outcome [14] | Potency [15] | Potency [16]

CC(C)CC(C)CC(C)CC(C)COC(=O)c1ccccc1C(=O)OCC(C)CC(C)CC(C)CC(C)C (centres undefined)
inactive: Potency [1] | Potency [2] | outcome [3] | Potency [4] | outcome [5] | Potency [6] | Potency [17] | outcome [7] | Potency [8] | outcome [9] | Potency [10] | outcome [11] | Potency [13] | Potency [15] | Potency [16]

O=S(=O)(O)CCN1CCN(CCO)CC1
inactive: Potency [1] | outcome [3] | Potency [4] | Potency [18] | outcome [5] | Potency [6] | Potency [17] | outcome [7] | outcome [9] | Potency [10] | outcome [11] | Potency [13] | outcome [14] | Potency [15] | Potency [16]

Brc1ccc(-c2ccccc2)cc1
inactive: Potency [2] | outcome [3] | Potency [4] | Potency [18] | outcome [5] | Potency [6] | outcome [7] | Potency [8] | outcome [9] | Potency [10] | outcome [11] | Potency [13] | outcome [14] | Potency [15] | Potency [16]

C=C(C)C(=O)OCCNC(C)(C)C
inactive: Potency [2] | outcome [3] | Potency [4] | Potency [18] | outcome [5] | Potency [6] | Potency [17] | outcome [7] | Potency [8] | Potency [10] | Potency [13] | outcome [14] | Potency [15] | Potency [16]

CC(C)(C)c1cc(CCC(=O)NN)cc(C(C)(C)C)c1O
inactive: Potency [2] | outcome [3] | Potency [18] | outcome [5] | Potency [6] | Potency [17] | outcome [7] | Potency [8] | outcome [9] | Potency [10] | outcome [11] | Potency [13] | outcome [14] | Potency [15] | Potency [16]

CC(C)OC(=O)CCCCC(=O)OC(C)C
inactive: Potency [2] | outcome [3] | Potency [4] | Potency [18] | outcome [5] | Potency [6] | Potency [17] | outcome [7] | Potency [8] | Potency [10] | outcome [11] | Potency [12] | Potency [13] | outcome [14] | Potency [15]

CCN(CC)CC(=O)Nc1c(C)cccc1C
inactive: Potency [2] | outcome [3] | Potency [4] | Potency [18] | outcome [5] | outcome [7] | Potency [8] | outcome [9] | Potency [10] | Potency [19] | outcome [20] | Potency [13] | Potency [15] | Potency [16]
active: Potency [6] 9.52 µM | Potency [17] 10.7 µM

CCN(C)C(=O)Oc1cccc([C@H](C)N(C)C)c1
inactive: Potency [2] | outcome [3] | Potency [4] | Potency [18] | outcome [5] | Potency [6] | Potency [17] | outcome [7] | Potency [8] | Potency [10] | outcome [11] | Potency [19] | Potency [12] | outcome [20] | Potency [13] | Potency [15] | Potency [16]

CC(C)=CCOC(=O)c1ccccc1
inactive: Potency [2] | outcome [3] | Potency [18] | outcome [5] | Potency [6] | Potency [17] | outcome [7] | Potency [8] | outcome [9] | Potency [10] | outcome [11] | Potency [13] | outcome [14] | Potency [15] | Potency [16]

C=C(C)C(=O)OCc1ccccc1
inactive: Potency [2] | outcome [3] | Potency [4] | Potency [18] | outcome [5] | Potency [6] | Potency [17] | outcome [7] | outcome [9] | Potency [10] | outcome [11] | Potency [12] | Potency [13] | outcome [14] | Potency [15] | Potency [16]

CC(=C(CCOC(=O)C(C)C)SSC(CCOC(=O)C(C)C)=C(C)N(C=O)Cc1cnc(C)nc1N)N(C=O)Cc1cnc(C)nc1N
inactive: Potency [2] | Potency [18] | outcome [5] | Potency [6] | Potency [17] | outcome [7] | Potency [8] | Potency [10] | outcome [11] | Potency [12] | Potency [13] | Potency [15] | Potency [16]

C=C1CC/C=C(\C)CC[C@@H]2[C@@H]1CC2(C)C
inactive: Potency [2] | outcome [3] | Potency [4] | outcome [5] | Potency [6] | outcome [7] | Potency [8] | outcome [9] | Potency [10] | Potency [12] | Potency [13] | outcome [14] | Potency [15] | Potency [16]

CC(=O)Nc1cccc(C)c1
inactive: Potency [2] | outcome [3] | Potency [4] | Potency [18] | outcome [5] | outcome [7] | Potency [8] | outcome [9] | Potency [10] | outcome [11] | Potency [13] | outcome [14] | Potency [15] | Potency [16]

Cc1ccc(S(=O)(=O)O)c(C)c1
inactive: Potency [2] | outcome [3] | outcome [5] | Potency [6] | Potency [17] | outcome [7] | Potency [8] | Potency [10] | outcome [11] | Potency [12] | Potency [13] | outcome [14] | Potency [15] | Potency [16]

COc1cc(NS(=O)(=O)c2ccc(N)cc2)nc(OC)n1
inactive: Potency [2] | outcome [3] | Potency [4] | Potency [18] | outcome [5] | Potency [6] | Potency [17] | outcome [7] | Potency [8] | outcome [9] | Potency [10] | Potency [19] | Potency [12] | outcome [20] | Potency [13] | outcome [14] | Potency [15] | Potency [16]

COc1cc(C(=S)N2CCOCC2)cc(OC)c1OC
inactive: Potency [2] | outcome [3] | Potency [4] | outcome [5] | Potency [6] | Potency [17] | outcome [7] | Potency [8] | outcome [9] | Potency [10] | outcome [11] | Potency [12] | outcome [20] | Potency [13] | outcome [14] | Potency [15] | Potency [16]

O=S(O)(O)=S
inactive: cytotoxicity increase [2] -0.289% [at 6.97 µM] | cytotoxicity [3] 8.46% [at 6.97 µM] | cytotoxicity increase [4] 0.202% [at 6.97 µM] | activity change, negative = cytotoxic [5] 1% [at 6.97 µM] | activity change, negative = cytotoxicity [6] 1.38% [at 6.97 µM] | activity change [7] -0.887% [at 6.97 µM] | activity change, negative = cytotoxicity [8] -0.126% [at 6.97 µM] | cytotoxicity increase [9] 4.07% [at 6.97 µM] | activity change, negative = cytotoxicity [10] 6.4% [at 8.39 µM] | viability change, negative = cytotoxic [11] -0.767% [at 8.39 µM] | activity change, negative = inhibition [12] 19% [at 8.39 µM] | activity change, negative = inhibition [13] 3.04% [at 8.39 µM] | activity change, negative = cytotoxicity [14] 0.217% [at 8.39 µM] | viability change, negative = cytotoxic [15] -0.643% [at 8.39 µM] | viability change, negative = cytotoxic [16] 1.07% [at 8.39 µM]

CCn1ccc(NS(=O)(=O)c2ccc(N)cc2)nc1=O
inactive: Potency [2] | outcome [3] | Potency [4] | outcome [5] | Potency [6] | Potency [17] | Potency [8] | outcome [9] | Potency [10] | Potency [12] | Potency [13] | outcome [14] | Potency [15] | Potency [16]

CNS(=O)(=O)CCc1ccc2[nH]cc(C3CCN(C)CC3)c2c1
inactive: Potency [2] | outcome [3] | Potency [4] | Potency [18] | outcome [5] | Potency [6] | Potency [17] | outcome [7] | Potency [8] | Potency [10] | outcome [11] | Potency [12] | outcome [20] | Potency [13] | outcome [14] | Potency [15] | Potency [16]

C#CC(C)N(C)C(=O)Nc1ccc(Cl)cc1 (centres undefined)
inactive: Potency [2] | outcome [3] | Potency [4] | Potency [18] | outcome [5] | outcome [7] | Potency [8] | outcome [9] | Potency [10] | outcome [11] | Potency [19] | outcome [14] | Potency [15] | Potency [16]
